# Test results as given in PubChem BioAssay (EPA / NIEHS).
# Results filed as inconclusive are left out. Activity calls are given as the source filed them. How the source made its calls, unless noted: active means hit-call score of the fitted dose curve at least 0.9, where 1 is the maximum; inconclusive means response in the unintended direction; inactive means score below 0.9.
# What was measured:
# [1] = target: Cellular tumor antigen p53 (Homo sapiens) (UniProt P04637); assay: TOX21_p53_BLA_p3_ratio: Tox21 HCT-116 p53 Agonism Beta-lactamase Assay, Ratio, Phase 3 (AID 2283596)
# Cellular tumor antigen p53 (Homo sapiens), sequence (P04637 whole entry, looked up): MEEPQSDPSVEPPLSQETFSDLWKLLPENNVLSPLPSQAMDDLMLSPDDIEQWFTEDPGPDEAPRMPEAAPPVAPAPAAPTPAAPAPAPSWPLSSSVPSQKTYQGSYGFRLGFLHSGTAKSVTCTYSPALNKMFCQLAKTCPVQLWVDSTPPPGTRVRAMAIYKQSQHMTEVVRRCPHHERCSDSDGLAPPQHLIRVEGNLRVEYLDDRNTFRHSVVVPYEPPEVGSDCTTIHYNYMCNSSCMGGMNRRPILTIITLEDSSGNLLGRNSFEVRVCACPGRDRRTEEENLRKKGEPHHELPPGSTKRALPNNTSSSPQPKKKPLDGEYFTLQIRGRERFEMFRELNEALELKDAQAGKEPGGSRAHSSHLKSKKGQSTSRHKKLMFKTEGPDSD
# Outline: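 HCT116 p53-bla cells (4000/well) given compound in DMSO (217-fold dilution) after 5 h, incubated 16 h at 37C. CCF4-AM substrate 2 h at room temperature; 460/530 nm emission ratio, gain fitted against DMSO.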
# [2] = TOX21_p53_BLA_p4_viability: Viability Assessment in the Tox21 HCT-116 p53 Agonism Beta-lactamase Assay, Phase 4 (AID 2283597);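 further: hits lower the luminescence signal meaning cytotoxicity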
# Outline: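 HCT-116 p53-bla cells, 4000/well, dosed after 5 h attachment and incubated 16 h at 37 °C, 5% CO2. Viability from CellTiter-Glo ATP luminescence after 30 min at room temperature, taken after the beta-lactamase read; loss of signal indicates cytotoxicity.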
# [3] = target: Cellular tumor antigen p53 (Homo sapiens) (UniProt P04637); assay: TOX21_p53_BLA_p4_ratio: Tox21 HCT-116 p53 Agonism Beta-lactamase Assay, Ratio, Phase 4 (AID 2283601)
# Outline: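 Signal is the blue/green (460nm/530nm) ratio of cleaved versus uncleaved CCF4-AM substrate, read after 2 h substrate loading. Cells were HCT116 carrying the p53-responsive beta-lactamase reporter, dosed 16 h at 37C, 5% CO2; CellTiter-Glo measured in parallel.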
# [4] = target: Cellular tumor antigen p53 (Homo sapiens) (UniProt P04637); assay: TOX21_p53_BLA_p5_ratio: Tox21 HCT-116 p53 Agonism Beta-lactamase Assay, Ratio, Phase 5 (AID 2283599)
# Outline: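 Beta-lactamase reporter ratio (blue 460 nm over green 530 nm, 405 nm excitation) after 2 h CCF4-AM loading, in HCT-116 cells exposed 16 h at 37 C to compounds pinned at 217-fold dilution. Increases relative to DMSO baseline scored.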
# [5] = TOX21_p53_BLA_p5_viability: Viability Assessment in the Tox21 HCT-116 p53 Agonism Beta-lactamase Assay, Phase 5 (AID 2283600)
# Outline: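 HCT-116 p53 beta-lactamase reporter cells, 4000/well, were exposed to compound (pin transfer, 217-fold dilution) for 16 hours at 37C. Cellular ATP was read by CellTiter-Glo luminescence after 30 min at room temperature.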
# [6] = TOX21_p53_BLA_p3_viability: Viability Assessment in the Tox21 HCT-116 p53 Agonism Beta-lactamase Assay, Phase 3 (AID 2283593);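 further: cells exposed to compound for 16 h before reading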
# Outline: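 Cellular ATP was quantified by CellTiter-Glo luminescence, read after 30 min at room temperature. Beforehand, HCT116 cells (4000/well) received compound 5 h post-seeding, 217-fold diluted from DMSO, then incubated 16 h at 37C.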
# [7] = CCTE_Harrill_HTTr_Viability_MCF7: CCTE's 6-hour Cell Viability Assessment for the High-Throughput Transcriptomics (HTTr) Platform, in MCF-7 cells cultured in DMEM + 10% fetal bovine serum, Harrill Lab (AID 2284010; active means hit-call score of the fitted dose curve at least 0.9, where 1 is the maximum; inactive means score below 0.9)
# Outline: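 MCF-7 cells in DMEM + 10% FBS, 384-well, exposed 6 h to an eight-point dilution series. Membrane integrity scored by high-content imaging of propidium iodide exclusion; bidirectional fit versus DMSO.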
# [8] = CCTE_Harrill_HTTr_Apoptosis_MCF7: CCTE's 6-hour Apoptosis Assessment for the High-Throughput Transcriptomics (HTTr) Platform, in MCF-7 cells cultured in DMEM + 10% fetal bovine serum, Harrill Lab (AID 2284011; active means hit-call score of the fitted dose curve at least 0.9, where 1 is the maximum; inactive means score below 0.9)
# Outline: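 MCF-7 cells in DMEM + 10% FBS exposed 6 h to chemicals over an eight-point dilution series. Caspase-3/7 activation imaged by high-content CellEvent Green staining; fitted bidirectionally versus DMSO.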
# [9] = CCTE_Harrill_HTTr_CellCount_MCF7: CCTE's Cell Proliferation Assessment for the High-Throughput Transcriptomics (HTTr) Platform, Harrill Lab (AID 2284012);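 further: intended direction is loss of nuclei count meaning fewer cells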
# Outline: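 MCF7 cells exposed 6 hours to an eight-point dilution series; Hoechst-stained nuclei counted by high-content imaging. Bidirectional curve fitting against DMSO baseline.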
# [10] = ATG_M_32_XSP2: Attagene TRANS-FACTORIAL Multi-Species (XSP2) HepG2 Assay for M19 Transcription Factor (Internal Marker) (AID 2283826)
# Outline: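 HepG2 cells transiently transfected with GAL4-UAS reporter units; XSP2 panel included 3 nM 6-alpha-fluorotestosterone and 1.5 nM norgestrel for androgen receptor stimulation. Reporter mRNA read 24 h post-dosing by RT-PCR/capillary electrophoresis; fitted upward versus DMSO.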
smiles,measurement,setting,value
[O-][Br+2]([O-])O,outcome,[1],inactive
same,outcome,[2],inactive
same,outcome,[3],inactive
CCC(C)Br (configuration not stated),outcome,[1],inactive
same,outcome,[2],inactive
same,outcome,[4],inactive
same,outcome,[5],inactive
same,outcome,[3],inactive
[Cl-].[Cl-].[Sn+2],outcome,[6],inactive
same,outcome,[2],inactive
same,outcome,[5],inactive
CN[C@@H](C)[C@H](O)c1ccccc1,outcome,[1],inactive
same,outcome,[4],inactive
same,outcome,[5],inactive
same,outcome,[3],inactive
COc1ccc2c3c1O[C@H]1[C@@H](O)C=C[C@H]4[C@@H](C2)N(C)CC[C@@]341,outcome,[2],inactive
same,outcome,[7],inactive
same,outcome,[8],inactive
same,outcome,[9],inactive
Cn1cc[n+](C)c1 (tested in a mixture with another compound),outcome,[6],inactive
same,outcome,[2],inactive
same,outcome,[5],inactive
CC(Cc1ccc2c(c1)OCO2)NO (configuration not stated),outcome,[6],inactive
same,outcome,[4],inactive
same,outcome,[3],inactive
CCc1cc(OC)c(C[C@H](C)N)cc1OC,outcome,[2],inactive
same,outcome,[4],inactive
same,outcome,[5],inactive
same,outcome,[3],inactive
COc1ccc2c3c1O[C@H]1[C@H](O)CC[C@H]4[C@@H](C2)N(C)CC[C@@]341,outcome,[1],inactive
same,outcome,[2],inactive
same,outcome,[5],inactive
same,outcome,[3],inactive
N#CCCl,outcome,[2],inactive
same,outcome,[4],inactive
same,outcome,[5],inactive
same,outcome,[3],inactive
C[C@H](N)[C@H](O)c1ccc(O)c(O)c1,outcome,[1],inactive
same,outcome,[4],inactive
same,outcome,[5],inactive
same,outcome,[3],inactive
CCCCC1C(=O)NC(=O)N(C2CCCCC2)C1=O (configuration not stated),outcome,[6],inactive
same,outcome,[4],inactive
same,outcome,[5],inactive
same,outcome,[3],inactive
CC1(C)S[C@@H]2[C@H](N)C(=O)N2[C@H]1C(=O)O,outcome,[2],inactive
same,outcome,[4],inactive
same,outcome,[5],inactive
same,outcome,[3],inactive
O=C=NC1CCCCC1,outcome,[2],inactive
same,outcome,[4],inactive
same,outcome,[5],inactive
same,outcome,[3],inactive
COc1c(C(C)(C)C)cc([N+](=O)[O-])c(C)c1[N+](=O)[O-],outcome,[1],inactive
same,outcome,[5],inactive
same,outcome,[3],inactive
CCN(CC)CCN1C(=O)CN=C(c2ccccc2F)c2cc(Cl)ccc21,outcome,[2],inactive
same,outcome,[5],inactive
CC(C)CCC(=O)O[C@H]1CC[C@H]2[C@@H]3CCC4=CC(=O)CC[C@]4(C)[C@H]3CC[C@]12C,outcome,[6],inactive
same,outcome,[4],inactive
same,outcome,[5],inactive
CCN(CC)C(=O)N[C@@H]1C=C2c3cccc4[nH]cc(c34)C[C@@H]2N(C)C1,outcome,[1],inactive
same,outcome,[4],inactive
same,outcome,[5],inactive
CCCCCBr,outcome,[2],inactive
same,outcome,[4],inactive
CCC(Cl)[N+](=O)[O-] (configuration not stated),outcome,[1],inactive
same,outcome,[4],inactive
same,outcome,[5],inactive
same,outcome,[3],inactive
CC(=O)[C@@]1(O)CC[C@H]2[C@@H]3CCC4=CC(=O)CC[C@]4(C)C3(F)[C@@H](O)C[C@@]21C (some centres not stated),outcome,[2],inactive
same,outcome,[5],inactive
CCNCC(O)c1cccc(O)c1 (configuration not stated),outcome,[1],inactive
same,outcome,[4],inactive
same,outcome,[5],inactive
same,outcome,[3],inactive
CCCCCCCCCC(=O)O[C@H]1CC[C@H]2[C@@H]3CCC4=CC(=O)CC[C@@H]4[C@H]3CC[C@]12C,outcome,[1],inactive
same,outcome,[3],inactive
CC(C)c1c(CN(C)C(C)Cc2ccccc2)n(C)n(-c2ccccc2)c1=O (configuration not stated),outcome,[6],inactive
same,outcome,[3],inactive
CC(C)(C)C(=O)C(Cl)Cl,outcome,[1],inactive
same,outcome,[4],inactive
same,outcome,[3],inactive
O=NN(CCO)CCO,outcome,[1],inactive
same,outcome,[2],inactive
same,outcome,[3],inactive
CCOC(=O)c1cncn1C(C)c1ccccc1 (configuration not stated),outcome,[1],inactive
NCCc1ccc(O)cc1,outcome,[1],inactive
same,outcome,[4],inactive
CCN[C@@H](C)Cc1ccccc1,outcome,[2],inactive
C#C[C@]1(O)CC[C@H]2[C@@H]3CCC4=CC(=O)CC[C@@H]4[C@H]3CC[C@@]21CC,outcome,[10],inactive
O=C(Oc1ccccc1)c1ccc(O)cc1,outcome,[10],inactive
